Where a name gives a salt, the structure may show the parent alone. ± gives the uncertainty stated by the source.

The assay deals with Candida albicans SNY425 biofilm. Description: biofilm OD600 with compound plus antifungal (OD600 (absorbance)); higher = more biofilm remaining. To be noted: assay detail: disruption of 24-h mature biofilm (compound + antifungal for a second 24 h).
`CO[C@@H]1[C@H](OC(=O)/C=C/C=C/C=C/C=C/C(=O)O)CC[C@]2(CO2)[C@H]1[C@@]1(C)O[C@@H]1CC=C(C)C` [Fumagillin] + C[C@@H]1[C@H](O)[C@@H](C)/C=C/C=C/C=C/C=C/C=C/C=C/C=C/[C@H](O[C@@H]2O[C@H](C)[C@@H](O)[C@H](N)[C@@H]2O)C[C@@H]2O[C@](O)(C[C@@H](O)C[C@@H](O)[C@H](O)CC[C@@H](O)C[C@@H](O)CC(=O)O[C@H]1C)C[C@H](O)[C@H]2C(=O)O [amphotericin B] (first compound 12.5 µM): the “biofilm OD600” value was determined as 0.264 ± 0.0097. Turning to `C[C@]1(Cn2ccnn2)[C@H](C(=O)O)N2C(=O)C[C@H]2S1(=O)=O` [Tazobactam] + C[C@@H]1[C@H](O)[C@@H](C)/C=C/C=C/C=C/C=C/C=C/C=C/C=C/[C@H](O[C@@H]2O[C@H](C)[C@@H](O)[C@H](N)[C@@H]2O)C[C@@H]2O[C@](O)(C[C@@H](O)C[C@@H](O)[C@H](O)CC[C@@H](O)C[C@@H](O)CC(=O)O[C@H]1C)C[C@H](O)[C@H]2C(=O)O [amphotericin B] (first compound 12.5 µM), the “biofilm OD600” value came to 0.308 ± 0.008.

`CC(C)(C)NC(=O)[C@@H]1CN(Cc2cccnc2)CCN1C[C@@H](O)C[C@@H](Cc1ccccc1)C(=O)N[C@H]1c2ccccc2C[C@H]1O` [indinavir] + OC(Cn1cncn1)(Cn1cncn1)c1ccc(F)cc1F [fluconazole] (first compound 12.5 µM): the “biofilm OD600” value was found to be 0.273 ± 0.013. Regarding `CC1(C)C[C@@H]1C(=O)N/C(=C\CCCCSC[C@H](N)C(=O)O)C(=O)O` [Cilastatin] + CC[C@H](C)C[C@H](C)CCCCCCCCC(=O)N[C@H]1C[C@@H](O)[C@@H](NCCN)NC(=O)[C@@H]2[C@@H](O)CCN2C(=O)[C@H]([C@H](O)CCN)NC(=O)[C@H]([C@H](O)[C@@H](O)c2ccc(O)cc2)NC(=O)[C@@H]2C[C@@H](O)CN2C(=O)[C@H]([C@@H](C)O)NC1=O [caspofungin] (first compound 12.5 µM), the “biofilm OD600” value amounted to 0.283 ± 0.0048.

In the case of `CC(C)CC(=O)N[C@H](C(=O)N[C@H](C(=O)N[C@@H](CC(C)C)[C@@H](O)CC(=O)N[C@@H](C)C(=O)N[C@@H](CC(C)C)[C@@H](O)CC(=O)O)C(C)C)C(C)C` [Pepstatin A] + OC(Cn1cncn1)(Cn1cncn1)c1ccc(F)cc1F [fluconazole] (first compound 12.5 µM), the “biofilm OD600” value stood at 0.255 ± 0.007.

As to `NCC1CCC(C(=O)N[C@@H](Cc2ccccc2)C(=O)Nc2ccc(CC(=O)O)cc2)CC1` (some centres undefined) + CC[C@H](C)C[C@H](C)CCCCCCCCC(=O)N[C@H]1C[C@@H](O)[C@@H](NCCN)NC(=O)[C@@H]2[C@@H](O)CCN2C(=O)[C@H]([C@H](O)CCN)NC(=O)[C@H]([C@H](O)[C@@H](O)c2ccc(O)cc2)NC(=O)[C@@H]2C[C@@H](O)CN2C(=O)[C@H]([C@@H](C)O)NC1=O [caspofungin] (first compound 12.5 µM), the “biofilm OD600” value was 0.26 ± 0.0081.

Take `Nc1ccc(CC(CC(=O)O)C(=O)O)cc1` [4-Amino-D, L-benzylsuccinic acid] + OC(Cn1cncn1)(Cn1cncn1)c1ccc(F)cc1F [fluconazole] (first compound 12.5 µM): the “biofilm OD600” value stood at 0.291 ± 0.009. Next, `NCCCC[C@H](N[C@@H](CCc1ccccc1)C(=O)O)C(=O)N1CCC[C@H]1C(=O)O` [Lisinopril] + OC(Cn1cncn1)(Cn1cncn1)c1ccc(F)cc1F [fluconazole] (first compound 12.5 µM): 0.26 ± 0.0069; `CCOC(=O)c1ccc(OC(=O)CCCCCNC(=N)N)cc1` [Gabexate mesylate] + OC(Cn1cncn1)(Cn1cncn1)c1ccc(F)cc1F [fluconazole] (first compound 12.5 µM): 0.267 ± 0.013; `O=C(NCCCCN1CCOCC1)c1cc2ccccc2o1` + C[C@@H]1[C@H](O)[C@@H](C)/C=C/C=C/C=C/C=C/C=C/C=C/C=C/[C@H](O[C@@H]2O[C@H](C)[C@@H](O)[C@H](N)[C@@H]2O)C[C@@H]2O[C@](O)(C[C@@H](O)C[C@@H](O)[C@H](O)CC[C@@H](O)C[C@@H](O)CC(=O)O[C@H]1C)C[C@H](O)[C@H]2C(=O)O [amphotericin B] (first compound 12.5 µM): 0.262 ± 0.0087.

Take `CCC(C)[C@H](NS(=O)(=O)c1cccc2ccccc12)C(=O)N[C@H](C=O)Cc1c[nH]c2ccccc12` (some centres undefined) + OC(Cn1cncn1)(Cn1cncn1)c1ccc(F)cc1F [fluconazole] (first compound 12.5 µM): the “biofilm OD600” value was 0.249 ± 0.0046. Next, `CC(C)(C)NC(=O)[C@@H]1C[C@@H]2CCCC[C@@H]2CN1C[C@@H](O)[C@H](Cc1ccccc1)NC(=O)[C@H](CC(N)=O)NC(=O)c1ccc2ccccc2n1` [saquinavir] + OC(Cn1cncn1)(Cn1cncn1)c1ccc(F)cc1F [fluconazole] (first compound 12.5 µM): 0.255 ± 0.0074; `CSCCC(C=O)NC(=O)C(CC(C)C)NC(=O)[C@H](CC(C)C)NC(C)=O` (some centres undefined) [Calpain Inhibitor II (ALLM)] + CC[C@H](C)C[C@H](C)CCCCCCCCC(=O)N[C@H]1C[C@@H](O)[C@@H](NCCN)NC(=O)[C@@H]2[C@@H](O)CCN2C(=O)[C@H]([C@H](O)CCN)NC(=O)[C@H]([C@H](O)[C@@H](O)c2ccc(O)cc2)NC(=O)[C@@H]2C[C@@H](O)CN2C(=O)[C@H]([C@@H](C)O)NC1=O [caspofungin] (first compound 12.5 µM): 0.249 ± 0.0042. Next, `CCOC(=O)c1ccc(OC(=O)CCCCCNC(=N)N)cc1` [Gabexate mesylate] + C[C@@H]1[C@H](O)[C@@H](C)/C=C/C=C/C=C/C=C/C=C/C=C/C=C/[C@H](O[C@@H]2O[C@H](C)[C@@H](O)[C@H](N)[C@@H]2O)C[C@@H]2O[C@](O)(C[C@@H](O)C[C@@H](O)[C@H](O)CC[C@@H](O)C[C@@H](O)CC(=O)O[C@H]1C)C[C@H](O)[C@H]2C(=O)O [amphotericin B] (first compound 12.5 µM): 0.281 ± 0.012.

Take `O=C(O[C@@H]1Cc2c(O)cc(O)cc2O[C@@H]1c1cc(O)c(O)c(O)c1)c1cc(O)c(O)c(O)c1` [Epigallocatechin gallate] + OC(Cn1cncn1)(Cn1cncn1)c1ccc(F)cc1F [fluconazole] (first compound 12.5 µM): the “biofilm OD600” value came to 0.262 ± 0.011. In the case of `NC(=O)c1cccc(-c2cccc(OC(=O)NC3CCCCC3)c2)c1` + CC[C@H](C)C[C@H](C)CCCCCCCCC(=O)N[C@H]1C[C@@H](O)[C@@H](NCCN)NC(=O)[C@@H]2[C@@H](O)CCN2C(=O)[C@H]([C@H](O)CCN)NC(=O)[C@H]([C@H](O)[C@@H](O)c2ccc(O)cc2)NC(=O)[C@@H]2C[C@@H](O)CN2C(=O)[C@H]([C@@H](C)O)NC1=O [caspofungin] (first compound 12.5 µM), the “biofilm OD600” value was 0.283 ± 0.011.

As to `CC(C)CCNC(=O)[C@H](CC(C)C)NC(=O)[C@H]1O[C@@H]1C(=O)O` + OC(Cn1cncn1)(Cn1cncn1)c1ccc(F)cc1F [fluconazole] (first compound 12.5 µM), the “biofilm OD600” value amounted to 0.25 ± 0.0093. Turning to `N[C@H](C(=O)O)[C@@H]1CC(Cl)=NO1` [Acivicin] + OC(Cn1cncn1)(Cn1cncn1)c1ccc(F)cc1F [fluconazole] (first compound 4 µM), the “biofilm OD600” value came to 0.279 ± 0.0067. In the case of `CC1(C)C[C@@H]1C(=O)N/C(=C\CCCCSC[C@H](N)C(=O)O)C(=O)O` [Cilastatin] + OC(Cn1cncn1)(Cn1cncn1)c1ccc(F)cc1F [fluconazole] (first compound 12.5 µM) it was 0.271 ± 0.011. Next, `NCCCC[C@H](N[C@@H](CCc1ccccc1)C(=O)O)C(=O)N1CCC[C@H]1C(=O)O` [Lisinopril] + CC[C@H](C)C[C@H](C)CCCCCCCCC(=O)N[C@H]1C[C@@H](O)[C@@H](NCCN)NC(=O)[C@@H]2[C@@H](O)CCN2C(=O)[C@H]([C@H](O)CCN)NC(=O)[C@H]([C@H](O)[C@@H](O)c2ccc(O)cc2)NC(=O)[C@@H]2C[C@@H](O)CN2C(=O)[C@H]([C@@H](C)O)NC1=O [caspofungin] (first compound 12.5 µM): 0.258 ± 0.011; `O=C(O[C@@H]1Cc2c(O)cc(O)cc2O[C@@H]1c1cc(O)c(O)c(O)c1)c1cc(O)c(O)c(O)c1` [Epigallocatechin gallate] + CC[C@H](C)C[C@H](C)CCCCCCCCC(=O)N[C@H]1C[C@@H](O)[C@@H](NCCN)NC(=O)[C@@H]2[C@@H](O)CCN2C(=O)[C@H]([C@H](O)CCN)NC(=O)[C@H]([C@H](O)[C@@H](O)c2ccc(O)cc2)NC(=O)[C@@H]2C[C@@H](O)CN2C(=O)[C@H]([C@@H](C)O)NC1=O [caspofungin] (first compound 12.5 µM): 0.264 ± 0.016. As for `O=C(O)CNC(=O)C(CS)Cc1ccccc1` (racemic) [DL-Thiorphan] + OC(Cn1cncn1)(Cn1cncn1)c1ccc(F)cc1F [fluconazole] (first compound 12.5 µM), the “biofilm OD600” value worked out at 0.262 ± 0.0084. Next, `CC(C)C[C@H](NC(=O)[C@@H](O)[C@H](N)Cc1ccccc1)C(=O)O` [Bestatin·HCl] + C[C@@H]1[C@H](O)[C@@H](C)/C=C/C=C/C=C/C=C/C=C/C=C/C=C/[C@H](O[C@@H]2O[C@H](C)[C@@H](O)[C@H](N)[C@@H]2O)C[C@@H]2O[C@](O)(C[C@@H](O)C[C@@H](O)[C@H](O)CC[C@@H](O)C[C@@H](O)CC(=O)O[C@H]1C)C[C@H](O)[C@H]2C(=O)O [amphotericin B] (first compound 12.5 µM): 0.288 ± 0.0087; `CC(C)C[C@H](NC(=O)N[C@H](C(=O)N[C@@H](CCC(N)=O)C(=O)N[C@@H](C)C=O)[C@@H]1CCNC(=N)N1)C(=O)O` [Elastatinal] + C[C@@H]1[C@H](O)[C@@H](C)/C=C/C=C/C=C/C=C/C=C/C=C/C=C/[C@H](O[C@@H]2O[C@H](C)[C@@H](O)[C@H](N)[C@@H]2O)C[C@@H]2O[C@](O)(C[C@@H](O)C[C@@H](O)[C@H](O)CC[C@@H](O)C[C@@H](O)CC(=O)O[C@H]1C)C[C@H](O)[C@H]2C(=O)O [amphotericin B] (first compound 12.5 µM): 0.273 ± 0.0073.

The values are drawn from the supplement of paper PMC7261846.
